Assay results taken from PubChem BioAssay AID652257 (The Scripps Research Institute Molecular Screening Center, 2013).
Among all 370,000 compounds or so, about 4,800 (1.3%) were called active.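 Rule for the calls: active = inhibition above about 21% made by adding two undisclosed values (limit read from the data); inactive = the rest.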 What follows is part of a selection rich in actives, with near analogues and random picks from the rest.

Target: Protein arginine N-methyltransferase 1 (Homo sapiens) (UniProt Q99873)
Sequence (Q99873 whole entry, looked up): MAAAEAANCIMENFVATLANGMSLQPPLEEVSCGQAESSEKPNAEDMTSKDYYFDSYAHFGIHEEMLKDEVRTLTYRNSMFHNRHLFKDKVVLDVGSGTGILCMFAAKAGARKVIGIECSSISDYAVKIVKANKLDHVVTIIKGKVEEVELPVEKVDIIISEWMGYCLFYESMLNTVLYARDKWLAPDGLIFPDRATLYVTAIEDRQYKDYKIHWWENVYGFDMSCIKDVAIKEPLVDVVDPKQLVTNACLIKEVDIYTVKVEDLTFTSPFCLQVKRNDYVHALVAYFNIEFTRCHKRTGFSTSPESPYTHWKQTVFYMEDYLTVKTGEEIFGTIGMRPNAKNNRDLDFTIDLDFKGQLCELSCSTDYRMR
Assay: human PRMT1 activity-probe blockers – biochemical, fluorescence polarization, primary screen (AID 652257)
Conditions: recombinant PRMT1, activity-based probe fluorescence polarization; at 2.79 µM; hits give high values

Compound	inhibition
Cc1ccc2c(c1)N(CCCC(=O)NCc1cccnc1)C(=O)CO2	0.38% (inactive)
COc1ccccc1C(=O)NN1C(=O)C2C3C=CC(O3)C2C1=O (stereo not drawn)	35.6% (active)
S=c1ccc2ccccc2[nH]1	41.1% (active)
CCCC(NC(=O)c1ccccc1)c1nc2ccccc2n1Cc1ccc(C(=O)OC)o1 (stereo not drawn)	-1.43% (inactive)
Cc1ccc(Cc2cnc(N)s2)o1	40.4% (active)
COCC(=O)N[C@@H]1C[C@@H]2O[C@@H](CO)CC[C@@H]2O[C@@H]1CCc1ccc(-c2ccccc2)cc1	0.28% (inactive)
O=c1c2ccccc2c(-c2ccc(Br)cc2)nn1Cc1ccccc1	3.02% (inactive)
O=C(CNC(=O)c1ccccc1)OC(C(=O)Nc1cc([N+](=O)[O-])ccc1F)c1ccccc1 (stereo not drawn)	-5.95% (inactive)
COC(=O)[C@H](C(C)C)N1CCc2nnn(Cc3ccc(C)cc3)c2-c2ccccc2S1(=O)=O	0.49% (inactive)
C=CCSC1=C(C#N)C(c2cc(Br)c(O)c(OC)c2)CC(=O)N1 (stereo not drawn)	23.6% (active)
CCc1ccccc1N1C(=O)C2C3CC(=O)C(c4ccccc43)C2C1=O (stereo not drawn)	-4.03% (inactive)
O=C(CSc1nc2ccccc2n1Cc1ccccc1)NNC(=S)Nc1ccccc1	1.31% (inactive)
c1ccc(CN2CCC(N=C3NN=C(c4ccc5c(c4)OCCO5)CS3)CC2)cc1	27.6% (active)
COc1ccc(N2C(=O)CC(Nc3ccc(F)cc3)C2=O)c([N+](=O)[O-])c1 (stereo not drawn)	2% (inactive)
CNc1nc(=O)n(C2CCCO2)cc1C (stereo not drawn)	4.11% (inactive)
O=C(N/N=C/C=C/c1ccco1)c1cccs1	17.1% (inactive)
C=CCN1C(=O)[C@@H](CC(=O)NCCCOCCCC)[C@]2(C(=O)OCC)CCCCC/C=C/12	2.37% (inactive)
COc1cccc(N2CC(NS(=O)(=O)c3cccs3)CC2=O)c1 (stereo not drawn)	0.96% (inactive)
COc1cc(NC(=S)N2CCCC(C)C2)c(OC)cc1Cl (stereo not drawn)	40.8% (active)
Cc1cccc(Oc2c([N+](=O)[O-])c(=O)n(C)c3ccccc23)c1	30% (active)
Cc1c(NC(=S)NCc2ccc(F)cc2)cccc1[N+](=O)[O-]	4.29% (inactive)
C[C@H](C(=O)N(C)c1ccccc1)[C@@H](O)c1ccc(Cl)cc1	-4.72% (inactive)

Compound	inhibition
Cc1ccc(Cn2cc(CN3[C@@H](CC(C)C)COc4ccc(Cl)cc4S3(=O)=O)nn2)cc1	-3.14% (inactive)
O=C(CSc1nc2c(c(=O)[nH]1)CCCC2)N1CCCCC1	-3.61% (inactive)
O=C(NC1CCCCC1)C(c1cc2ccccc2o1)n1c(=O)c(-c2ccco2)nc2ccccc21 (stereo not drawn)	10.9% (inactive)
FC(F)(F)c1cccc(Cn2ccc3ccc(-c4ccc5ccn(Cc6ccccc6)c5c4)cc32)c1	-0.46% (inactive)
Cn1c(C(=O)NCCCN2CCCCC2)cc2sccc21	-0.77% (inactive)
Cc1cccc(NC(=O)c2sc3nc(N4CCOCC4)c4c(c3c2N)CCCC4)c1	33% (active)
Fc1ccc(COc2ccc(-c3nnco3)cc2)cc1	2.4% (inactive)
COc1ccccc1CCNC(=O)C1CCN(c2nc(C)cc(C)n2)CC1	1.67% (inactive)
O=C(c1ccc(Cl)s1)N(Cc1nnc(-c2ccccc2Cl)o1)C1CC1	1.28% (inactive)
COC(C[C@@H](O)[C@H](C)[C@H](O)COCc1ccccc1)OC	-0.18% (inactive)
O=C(NC1CCCCN(Cc2cccc(C(F)(F)F)c2)C1=O)c1ccccc1I (stereo not drawn)	-1.71% (inactive)
COc1cccc(N2C(=O)CC(N3CCN(S(=O)(=O)c4ccccc4)CC3)C2=O)c1 (stereo not drawn)	4.31% (inactive)
COc1ccc(C(C)NC(=S)NC2CCCCC2)cc1OC (stereo not drawn)	-2.42% (inactive)
CN(CCc1ccccc1)C(=O)Cn1nc(-c2ccccc2)ccc1=O	-1.41% (inactive)
O=C(Nc1ccc(S(=O)(=O)N2CCOCC2)cc1)c1ccc2ncsc2c1	22.4% (active)
CCOC(=O)c1ccc(NC(=S)N2CCN(c3ccccn3)CC2)cc1	-2.24% (inactive)
O=C1C(Cl)=C(Oc2ccccc2)C(=O)c2ccccc21	88.5% (active)
CC(C)OC(=O)c1sc2nc3c(cc2c1N)C(=O)CCC3	0.71% (inactive)
COc1ccc(COCCN2CCN(S(=O)(=O)c3ccccc3)CCC2=O)cc1	1.29% (inactive)
COCCN1C(=O)C(=O)/C(=C(/O)c2ccc(S(=O)(=O)N3CCCCC3)cc2)C1c1ccc(OC)c(OC)c1 (stereo not drawn)	-2.03% (inactive)
FC(F)(F)c1nc2ccccc2nc1N/N=C/c1ccc(Cl)cc1	66.9% (active)
CCNC(=O)COc1cc(C)c(Br)c(C)c1	-2.57% (inactive)

Compound	inhibition
CCOC(=O)[C@@]12CCC3=C1N(CCC3)C(=O)[C@H](CC(=O)N1CCN(C(=O)c3ccco3)CC1)C2	-2.33% (inactive)
O=C(CSc1nnc(C2CC2)n1Cc1ccccc1)Nc1cccnc1Cl	4.21% (inactive)
O=C1CCC2(CCC(c3ccc(Cl)cc3)CC2)N1CCO (stereo not drawn)	-4.08% (inactive)
C=CS(=O)c1sc(Cl)c(N2CCOCC2)c1[N+](=O)[O-] (stereo not drawn)	73.1% (active)
Cc1ccccc1CN1CCCCC(NC(=O)c2cccc(C#N)c2)C1=O (stereo not drawn)	1.34% (inactive)
CN1C[C@]2(C=C3CCCCC3n3c(=O)n(-c4ccccc4)c(=O)n32)N=C1NC(=O)c1ccccc1 (stereo partly drawn)	1.11% (inactive)
COC(=O)[C@]12C[C@H](CC(=O)NCc3ccccc3)C(=O)N(CCC3=CCCCC3)C1=C[C@H](C(C)C)O[C@@H]2C1CC1	-0.96% (inactive)
Cn1c(=O)c([N+](=O)[O-])c(Oc2ccccc2)c2ccccc21	5.71% (inactive)
O=C(OCc1cn([C@@H]2C[C@H](c3ccc(Cl)cc3)N(Cc3cccs3)C[C@H]2O)nn1)c1ccccc1	6.65% (inactive)
CCN1/C(=C/C(=S)Nc2ccccc2)Sc2ccccc21	64.6% (active)
CC(NCCc1ccc(S(N)(=O)=O)cc1)C(=O)NCc1ccccc1 (stereo not drawn)	-3.01% (inactive)
O=C(NCc1cccnc1)c1cnc2ccccc2n1	-0.09% (inactive)
COC(=O)Nc1nc2ccc(C(=O)C3CC3)cc2[nH]1	-5.37% (inactive)
O=S(=O)(NCC1OCCc2ccccc21)c1ccccc1 (stereo not drawn)	1.74% (inactive)
COc1ccc(N2CCN(CCNS(=O)(=O)c3ccc([N+](=O)[O-])cc3)CC2)cc1	-4.73% (inactive)
COc1ccc(C2NC(=O)N(C)C(C)=C2[N+](=O)[O-])cc1 (stereo not drawn)	-2.65% (inactive)
COC(=O)[C@]12C[C@H](CC(=O)NCCCN3CCCC3=O)C(=O)N(CCc3ccc(OC)c(OC)c3)C1=C[C@H](COCc1ccccc1)O[C@@H]2C	-1.4% (inactive)
COC(=O)c1cccc(Cn2ccc3ccc(-c4ccc5ccn(C(=O)c6ccccc6C)c5c4)cc32)c1	1.92% (inactive)
Cc1c[nH]c2cccc(-c3ccc(Cl)cc3)c12	-0.29% (inactive)
O=C(NCCCn1ccnc1)/C(=C\c1ccccc1F)NC(=O)c1ccccc1	-3.1% (inactive)
Cc1nc2sc(C(c3ccco3)N3CCC4(CC3)OCCO4)c(O)n2n1 (stereo not drawn)	8.34% (inactive)
CCOc1ccc(C(=O)CCC(=O)Nc2ccncc2)cc1	-2.2% (inactive)

Compound	inhibition
Nn1c(SCC(=O)Nc2cccc3ccccc23)nnc1-c1cc(-c2ccc(F)cc2)n[nH]1	2.17% (inactive)
COc1ccc(C(=O)OCCN2CCN(C3CN(Cc4cn(Cc5ccccc5F)nn4)S(=O)(=O)C3)CC2)cc1OC (stereo not drawn)	-2.53% (inactive)
Cc1ccc(CN(C)C[C@@H]2OCc3cnnn3CCCC(=O)N([C@@H](C)CO)C[C@H]2C)cc1	-5.16% (inactive)
C=C(C)C#CC(Cc1ccccc1)N(CC1CC1)/C(N)=N/C(=O)OCc1ccccc1 (stereo not drawn)	-3.31% (inactive)
Cc1nc(CNc2ncnc3ccc(-c4ccc5c(c4)OCO5)cc23)cs1	6.73% (inactive)
COc1cc(/C=C2/C(=O)NN(c3ccc(F)cc3)C2=O)cc([N+](=O)[O-])c1O	22.9% (active)
COC(=O)C1CN(CC(C)C)CCS(=O)(=O)N1Cc1ccc(C)cc1 (stereo not drawn)	6.76% (inactive)
Cc1sc(NC(=S)NC(=O)c2cccs2)nc1-c1ccc(CC(C)C)cc1	-4.11% (inactive)
O=C(Oc1ccccc1Cl)c1ccc(N2CCOCC2)c([N+](=O)[O-])c1	-1.29% (inactive)
O=C(O)C#Cc1cccc2ccccc12	-1.9% (inactive)
CN(C)c1ccc(Nc2c3c4c(cccc4n(C)c2=O)C(=O)c2ccccc2-3)cc1	56.4% (active)
C[C@@H]1ON(C)[C@H]2C[C@H]3c4[nH]c5cccc(-c6ccc7c(c6)OCO7)c5c4CCN3C[C@@H]12	-2.89% (inactive)
NS(=O)(=O)c1cc(C(=O)OCC(=O)NNC(=O)c2ccccc2)ccc1Cl	-1.9% (inactive)
N#CC1=C(N)Oc2c(sc3ccccc23)C1c1ccco1 (stereo not drawn)	26.8% (active)
COc1cc(C(=S)N2CCOCC2)ccc1O	24.1% (active)
Cc1ccc(CSc2nnc(SCC(=O)NN=Cc3cc(Br)ccc3F)s2)cc1	3.3% (inactive)
Brc1ccccc1C1Nc2cccc3cccc(c23)N1	39.4% (active)
COc1ccc(S(=O)(=O)N2CCCCC2)cc1NC(=O)COc1ccccc1	2% (inactive)
CCOC(=O)c1c(N=CN(C)C)c(C#N)c2n1CCCC2	-2.76% (inactive)
COC(=O)C[C@@H]1CC[C@@H]2[C@H](COc3ccc(NC(=O)c4cccc(F)c4)cc3C(=O)N2C)O1	-3.84% (inactive)
Cc1nnsc1C(=O)Nc1cccc(Cl)c1C	2.23% (inactive)
COc1ccc(Cn2cc(COC(=O)N(C)Cc3ccccc3)nn2)cc1	-6.72% (inactive)
